Results reported in PubChem BioAssay.
For some assays here: Entries with a potency or affinity are not part of this list. Activity calls are given as the source filed them. Unless noted, how the calls were made is not given here.

Assays:
[1] = antimalarial activity against Dd2 strain (AID 2302;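 active means growth inhibition above 50% at the single 2 µM test dose, taken to imply half-maximal potency below 2 µM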;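 further: 0% = DMSO untreated growth and 100% = chloroquine plus artemisinin killed control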); details: P. falciparum Dd2 in RBCs, LDH growth readout, 72 h; at 2 µM; stronger effect = higher value
[2] = HepG2 cytotoxicity, primary screen, cytotoxicity control for P. falciparum antimalarial project, cell-based, ATP luminescence (AID 2303;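 active means inhibition above 50%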;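 further: 0% = DMSO wells and 100% = digitonin-killed cells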); details: HepG2 viability, 24-48 h, at 10 µM, stronger effect = higher value
[3] = target: L-lactate dehydrogenase (Plasmodium falciparum (isolate CDC / Honduras)) (UniProt Q27743); assay: PfLDH activity inhibition – cell lysate, 3D7 strain, counter-screen for P. falciparum growth inhibition project (AID 2304);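 further: 0% = vehicle and 100% = reference inhibitor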; details: P. falciparum 3D7 crude extract, LDH APAD/NBT absorbance; at 2 µM; stronger effect = higher value
Chain of L-lactate dehydrogenase (Plasmodium falciparum (isolate CDC / Honduras)) (Q27743 whole entry, looked up): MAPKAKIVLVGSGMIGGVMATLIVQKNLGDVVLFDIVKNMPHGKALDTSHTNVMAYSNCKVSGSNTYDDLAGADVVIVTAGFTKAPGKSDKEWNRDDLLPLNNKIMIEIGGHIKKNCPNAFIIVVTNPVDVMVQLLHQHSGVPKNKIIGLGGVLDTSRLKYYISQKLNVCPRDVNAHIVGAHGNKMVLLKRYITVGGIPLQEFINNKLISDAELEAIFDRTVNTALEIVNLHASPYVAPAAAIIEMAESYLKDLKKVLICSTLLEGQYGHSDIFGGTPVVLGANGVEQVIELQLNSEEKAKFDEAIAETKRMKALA

[4] = inhibition of 3D7 malaria parasite growth – strain 3D7 (AID 2306);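 further: 0% = DMSO wells and 100% = chloroquine plus artemisinin control wells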; details: P. falciparum 3D7 erythrocytic growth, LDH absorbance, 72 h; at 2 µM; stronger effect = higher value
[5] = target: Calcium-dependent protein kinase 1 (Plasmodium falciparum (isolate 3D7)) (UniProt P62344); assay: PfCDPK1 kinase inhibitors, biochemical, TCAMS library (AID 1159585; cut-off not given, nearly all actives have IC50 up to about 0.98 µM;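 further: inhibitors leave more ATP so luminescence rises with inhibition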); details: recombinant PfCDPK1, Kinase-Glo ATP depletion luminescence
Chain of Calcium-dependent protein kinase 1 (Plasmodium falciparum (isolate 3D7)) (P62344 whole entry, looked up): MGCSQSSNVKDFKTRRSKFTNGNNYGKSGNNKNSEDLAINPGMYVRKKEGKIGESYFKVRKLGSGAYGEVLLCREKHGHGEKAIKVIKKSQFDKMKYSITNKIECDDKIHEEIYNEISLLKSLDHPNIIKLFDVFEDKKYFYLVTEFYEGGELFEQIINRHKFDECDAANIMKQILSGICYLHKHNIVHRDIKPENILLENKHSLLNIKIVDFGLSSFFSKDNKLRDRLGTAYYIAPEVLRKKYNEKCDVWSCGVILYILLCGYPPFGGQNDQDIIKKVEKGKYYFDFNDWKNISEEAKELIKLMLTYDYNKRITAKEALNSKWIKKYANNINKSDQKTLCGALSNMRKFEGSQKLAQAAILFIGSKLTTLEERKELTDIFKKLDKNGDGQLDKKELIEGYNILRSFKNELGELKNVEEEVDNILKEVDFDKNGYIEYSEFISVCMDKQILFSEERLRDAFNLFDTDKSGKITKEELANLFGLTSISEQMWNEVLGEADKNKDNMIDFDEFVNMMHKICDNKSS

[6] = target: Plasmodium falciparum protein kinase 6 (PK6, PF3D7_1337100) (UniProt Q8IDW1); assay: PfPK6 kinase inhibitors, biochemical, TCAMS library (AID 1159586); details: recombinant PfPK6, Kinase-Glo ATP depletion luminescence
Chain of Plasmodium falciparum protein kinase 6 (PK6, PF3D7_1337100) (Q8IDW1 1-305): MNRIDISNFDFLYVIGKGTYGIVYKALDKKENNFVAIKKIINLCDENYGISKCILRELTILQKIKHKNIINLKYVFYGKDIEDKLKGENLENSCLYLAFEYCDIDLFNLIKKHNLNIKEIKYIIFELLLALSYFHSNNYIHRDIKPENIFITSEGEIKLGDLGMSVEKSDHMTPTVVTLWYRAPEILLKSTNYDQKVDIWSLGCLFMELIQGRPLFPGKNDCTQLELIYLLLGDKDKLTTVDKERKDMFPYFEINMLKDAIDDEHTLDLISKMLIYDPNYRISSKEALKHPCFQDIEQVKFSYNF

[7] = target: Protein kinase 7 (PK7), Plasmodium falciparum 3D7 (PF3D7_0213400) (UniProt Q7YTF7); assay: inhibition of Plasmodium PK7 catalytic activity – biochemical, TCAMS antimalarial set, Kinase-Glo luminescence (AID 1159587); details: recombinant PfPK7, Kinase-Glo ATP depletion luminescence
Chain of Protein kinase 7 (PK7), Plasmodium falciparum 3D7 (PF3D7_0213400) (Q7YTF7 1-343): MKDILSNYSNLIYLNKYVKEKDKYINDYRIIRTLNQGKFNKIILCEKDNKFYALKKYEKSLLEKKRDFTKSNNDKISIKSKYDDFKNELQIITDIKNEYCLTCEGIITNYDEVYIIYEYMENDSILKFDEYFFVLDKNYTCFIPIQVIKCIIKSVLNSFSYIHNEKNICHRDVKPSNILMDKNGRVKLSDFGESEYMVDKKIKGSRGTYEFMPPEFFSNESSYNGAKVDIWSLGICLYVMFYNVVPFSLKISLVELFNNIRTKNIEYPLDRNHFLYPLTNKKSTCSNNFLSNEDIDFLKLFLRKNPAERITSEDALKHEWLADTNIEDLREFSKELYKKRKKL

[8] = target: Calcium-dependent protein kinase 4 (Plasmodium falciparum (isolate 3D7)) (UniProt Q8IBS5); assay: PfCDPK4 kinase inhibitors, biochemical, TCAMS library (AID 1159588; cut-off not given, nearly all actives have IC50 up to about 0.91 µM); details: recombinant PfCDPK4, Kinase-Glo ATP depletion luminescence
Chain of Calcium-dependent protein kinase 4 (Plasmodium falciparum (isolate 3D7)) (Q8IBS5 whole entry, looked up): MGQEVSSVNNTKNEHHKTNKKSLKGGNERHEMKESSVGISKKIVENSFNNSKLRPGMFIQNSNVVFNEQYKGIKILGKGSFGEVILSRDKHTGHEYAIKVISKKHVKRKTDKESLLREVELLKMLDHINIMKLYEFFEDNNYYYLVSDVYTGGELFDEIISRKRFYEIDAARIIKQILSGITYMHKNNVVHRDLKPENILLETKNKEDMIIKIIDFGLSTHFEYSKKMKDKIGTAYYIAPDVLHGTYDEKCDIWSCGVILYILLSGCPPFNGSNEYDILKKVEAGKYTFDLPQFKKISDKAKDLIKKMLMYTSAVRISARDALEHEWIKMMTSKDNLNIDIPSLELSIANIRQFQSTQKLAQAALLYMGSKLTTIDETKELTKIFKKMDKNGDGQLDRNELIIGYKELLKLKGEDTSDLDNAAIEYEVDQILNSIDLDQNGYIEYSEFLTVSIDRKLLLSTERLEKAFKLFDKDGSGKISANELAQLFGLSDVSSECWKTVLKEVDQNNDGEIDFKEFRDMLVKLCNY

COc1cc(NC(=O)c2sc(-c3ccc(Cl)cc3)cc2Cl)ccc1OCCN1CCCC1
active: inhibition [2] 72% | growth inhibition [4] 93%
inactive: growth inhibition [1] 21% | inhibition [3] 4% | outcome [5] | outcome [6] | outcome [7] | outcome [8]

O=C1CC(C(=O)Nc2cccc(-c3cccc(-c4nc5ccccc5[nH]4)c3)c2)c2ccccc2N1 (stereo not given)
inactive: growth inhibition [1] 32% | inhibition [2] 0% | inhibition [3] 1% | outcome [5] | outcome [6] | outcome [7] | outcome [8]
active: growth inhibition [4] 84%

CCCCOc1c(CNCCCCCCNCc2ccc3ccccc3c2OCCCC)ccc2ccccc12
active: growth inhibition [1] 89% | inhibition [2] 99% | growth inhibition [4] 96%
inactive: inhibition [3] 7% | outcome [5] | outcome [6] | outcome [7] | outcome [8]

c1cc(CN2CCCCC2)cc(OCCCNc2ccnc3ccccc23)c1
active: growth inhibition [1] 99% | growth inhibition [4] 100%
inactive: inhibition [2] 48% | inhibition [3] -1% | outcome [5] | outcome [6] | outcome [7] | outcome [8]

Nc1nc(N)c2c(Cl)c(CNc3cccc(C(=O)O)c3)ccc2n1
active: growth inhibition [1] 97% | inhibition [2] 69% | growth inhibition [4] 93%
inactive: inhibition [3] 7% | outcome [5] | outcome [6] | outcome [7] | outcome [8]

COc1c(C2CCN(CCCCNC(=O)c3ccc(-c4ccc(C#N)cc4)cc3)CC2)ccc2c1C(C)(C)CCC2(C)C
active: growth inhibition [1] 86% | inhibition [2] 98% | growth inhibition [4] 102%
inactive: inhibition [3] -1% | outcome [5] | outcome [6] | outcome [7] | outcome [8]

CC1CN(Cc2ccc(C#N)cc2)CCN1c1ccc(NC(=O)c2cccs2)cc1 (stereo not given)
active: growth inhibition [1] 89% | growth inhibition [4] 93%
inactive: inhibition [2] 8% | inhibition [3] 2% | outcome [5] | outcome [6] | outcome [7] | outcome [8]

O=C([C@H]1C[C@@H]1c1ccccc1)N(Cc1ccc(-c2ccc(CNCCc3ccccc3)cc2)cc1)C1CCNCC1
inactive: growth inhibition [1] 39% | inhibition [2] 36% | inhibition [3] -5% | outcome [5] | outcome [6] | outcome [7] | outcome [8]
active: growth inhibition [4] 96%

CN(CC(=O)Nc1ccc(F)c(F)c1F)c1ncnc2sc(-c3ccccc3)cc12
inactive: growth inhibition [1] 34% | inhibition [2] 0% | inhibition [3] 2% | outcome [5] | outcome [6] | outcome [7] | outcome [8]
active: growth inhibition [4] 95%

CCCc1cnc2nc(N)nc(N)c2c1C
inactive: growth inhibition [1] 3% | inhibition [3] -3% | outcome [5] | outcome [6] | outcome [7] | outcome [8]
active: inhibition [2] 68% | growth inhibition [4] 93%

OC(COc1ccccc1-c1nc2ccccc2o1)CN1CCCN(CCc2ccccc2)CC1 (stereo not given)
active: growth inhibition [4] 97%
inactive: growth inhibition [1] 2% | inhibition [2] 39% | inhibition [3] -5% | outcome [5] | outcome [6] | outcome [7] | outcome [8]

COc1ccc2ncc(C#N)c(CCN3CCC(NCc4cnc5c(c4)OCCO5)CC3)c2n1
active: growth inhibition [4] 91%
inactive: growth inhibition [1] 24% | inhibition [2] 3% | inhibition [3] -3% | outcome [5] | outcome [6] | outcome [7] | outcome [8]

CC[C@H](N=C(Nc1ccc(C#N)cc1O)Nc1cccc(Cl)c1Cl)c1ccccc1
inactive: inhibition [2] -2% | inhibition [3] -1% | outcome [5] | outcome [6] | outcome [7] | outcome [8]
active: growth inhibition [1] 71% | growth inhibition [4] 91%

CC(=O)c1ccc(-c2ccc(C(=O)NCCCCN3CCC(c4ccc5c(c4OCC(N)=O)CCCC5)CC3)cc2)s1
inactive: growth inhibition [1] 4% | inhibition [2] 26% | inhibition [3] -4% | outcome [5] | outcome [6] | outcome [7] | outcome [8]
active: growth inhibition [4] 90%

CC(=O)N1N=C(c2ccccc2)Sc2c1nc(-c1ccc(Cl)cc1)n2C(C)=O
active: growth inhibition [4] 94%
inactive: growth inhibition [1] 18% | inhibition [2] -1% | inhibition [3] 0% | outcome [5] | outcome [6] | outcome [7] | outcome [8]

COc1cccc(-c2nc3c(N4CCN(c5ccncc5)CC4)cccc3n2CC2CCCCCN2)n1 (stereo not given)
inactive: growth inhibition [1] 31% | inhibition [2] 12% | inhibition [3] 3% | outcome [5] | outcome [6] | outcome [7] | outcome [8]
active: growth inhibition [4] 91%

NCc1ccc(-c2ccc3c(N)nccc3c2)cc1
active: growth inhibition [1] 92% | growth inhibition [4] 100%
inactive: inhibition [2] 28% | inhibition [3] 0% | outcome [5] | outcome [6] | outcome [7] | outcome [8]

COc1ccc2nc(NC3=NC(c4ccccn4)(c4ccccn4)C(=O)N3C)[nH]c2c1
active: growth inhibition [1] 98% | inhibition [2] 65% | growth inhibition [4] 99%
inactive: inhibition [3] 1% | outcome [5] | outcome [6] | outcome [7] | outcome [8]

FC(F)(F)c1ccc2nc(-c3cccc(-c4ccc(CNCc5ccccc5)cc4)c3)[nH]c2c1
active: growth inhibition [1] 99% | growth inhibition [4] 101%
inactive: inhibition [2] 25% | inhibition [3] -4% | outcome [5] | outcome [6] | outcome [7] | outcome [8]

COc1ccc(NC(=O)Nc2cccc(-c3cccc(-c4nc5c(C)cccc5[nH]4)c3)c2)cc1
inactive: growth inhibition [1] 43% | inhibition [2] -1% | inhibition [3] 2% | outcome [5] | outcome [6] | outcome [7] | outcome [8]
active: growth inhibition [4] 101%

Cc1nc(C(=O)N2CCCC[C@H]2CNC(=O)c2ccc(-c3ccc(N4CCCC4=O)cc3C)cc2)c(-c2ccc(F)cc2)s1
inactive: inhibition [2] 6% | inhibition [3] 8% | outcome [5] | outcome [6] | outcome [7] | outcome [8]
active: growth inhibition [1] 94% | growth inhibition [4] 98%

O=C(Nc1cc(Oc2ccc(O)cc2)cc([N+](=O)[O-])c1)c1cc(-c2ccc(F)cc2)no1
active: inhibition [2] 61% | growth inhibition [4] 88%
inactive: growth inhibition [1] 37% | inhibition [3] 0% | outcome [5] | outcome [6] | outcome [7] | outcome [8]

CC(C)NC(C)(C)CN(Cc1ccc(-c2ccc(C(F)(F)F)cc2)cc1)C(=O)Cn1c(CCc2cccc(F)c2F)nc(=O)c2ccccc21
active: growth inhibition [1] 68% | growth inhibition [4] 94%
inactive: inhibition [2] 44% | inhibition [3] 3% | outcome [5] | outcome [6] | outcome [7] | outcome [8]

COc1ccc(Cl)cc1NC(=O)CN(C)C(=O)c1cnn(-c2ccccc2)n1
inactive: inhibition [2] -6% | inhibition [3] -2% | outcome [5] | outcome [6] | outcome [7] | outcome [8]
active: growth inhibition [1] 99% | growth inhibition [4] 102%

Cc1cccc(N2CCN(C3CCC(NC(=O)c4cc5ccccc5[nH]4)CC3)CC2)c1C (stereo not given)
inactive: growth inhibition [1] 21% | inhibition [2] 49% | inhibition [3] -4% | outcome [5] | outcome [6] | outcome [7] | outcome [8]
active: growth inhibition [4] 101%

CC(=O)Nc1cc(C(=O)Nc2cccc(-c3cccc(-c4nc5ccc(C(F)(F)F)cc5[nH]4)c3)c2)ccc1C
inactive: growth inhibition [1] 43% | inhibition [3] -4% | outcome [5] | outcome [6] | outcome [7] | outcome [8]
active: inhibition [2] 56% | growth inhibition [4] 97%

Cc1cc(NN=Cc2cccc(Cl)c2)c2ccccc2n1
inactive: inhibition [2] 22% | inhibition [3] 0% | outcome [5] | outcome [6] | outcome [7] | outcome [8]
active: growth inhibition [1] 100% | growth inhibition [4] 100%

O=C(NC1CCN(Cc2ccc(O)cc2)CC1)c1ccc(Cl)c(Cl)c1
active: growth inhibition [4] 95%
inactive: growth inhibition [1] 3% | inhibition [2] 1% | inhibition [3] 4% | outcome [5] | outcome [6] | outcome [7] | outcome [8]

CN1CCN(CCCN(Cc2csc(-c3ccc(CNCc4ccccc4)cc3)n2)S(=O)(=O)c2cccc3cccnc23)CC1
active: growth inhibition [4] 89%
inactive: growth inhibition [1] 32% | inhibition [2] 5% | inhibition [3] 1% | outcome [5] | outcome [6] | outcome [7] | outcome [8]

COc1ccc(C(=O)Nc2ccc(-c3nc4ccc(C)cc4[nH]3)cc2)cc1OC
inactive: growth inhibition [1] 38% | inhibition [3] 0% | outcome [5] | outcome [6] | outcome [7] | outcome [8]
active: inhibition [2] 70% | growth inhibition [4] 100%

O=c1cc(NCCCNCc2cc3ccc(Br)cc3s2)[nH]c2ccccc12
active: growth inhibition [4] 92%
inactive: growth inhibition [1] 8% | inhibition [2] 18% | inhibition [3] -2% | outcome [5] | outcome [6] | outcome [7] | outcome [8]

O=C(C=Cc1ccc([N+](=O)[O-])cc1)N1CCC(CCN2CCC(c3c[nH]c4ccccc34)CC2)CC1
inactive: growth inhibition [1] 48% | inhibition [3] -2% | outcome [5] | outcome [6] | outcome [7] | outcome [8]
active: inhibition [2] 60% | growth inhibition [4] 100%

Cc1cccc2[nH]c(-c3cccc(-c4cccc(NC(=O)COc5ccccc5C(N)=O)c4)c3)nc12
inactive: inhibition [2] 22% | inhibition [3] -2% | outcome [5] | outcome [6] | outcome [7] | outcome [8]
active: growth inhibition [1] 88% | growth inhibition [4] 100%

COc1ccccc1NC(=S)N/N=C/c1ccc(O)cc1O
active: growth inhibition [1] 80% | growth inhibition [4] 89%
inactive: inhibition [2] 35% | inhibition [3] -5% | outcome [5] | outcome [6] | outcome [7] | outcome [8]

CN1CCC(Oc2ccc(NC(=O)c3ccc4c(=O)n(Cc5ccccc5)cnc4c3)cc2Cl)CC1
inactive: growth inhibition [1] 20% | inhibition [2] 23% | inhibition [3] 0% | outcome [5] | outcome [6] | outcome [7] | outcome [8]
active: growth inhibition [4] 95%

O=S(=O)(c1ccccc1Cl)N1CCCCC(c2ccc(C(F)(F)F)cc2)=N1
active: growth inhibition [1] 72% | growth inhibition [4] 86%
inactive: inhibition [2] 22% | inhibition [3] 4% | outcome [5] | outcome [6] | outcome [7] | outcome [8]

O=C(Nc1cccc(C(F)(F)F)c1)Nc1ccc2nonc2c1
active: growth inhibition [1] 76% | growth inhibition [4] 98%
inactive: inhibition [2] -4% | inhibition [3] 5% | outcome [5] | outcome [6] | outcome [7] | outcome [8]

CS(=O)(=O)CCNCc1ccc(-c2cc3c(Nc4ccc(OCc5cccc(F)c5)c(Cl)c4)ncnc3s2)[nH]1
inactive: inhibition [2] 5% | inhibition [3] 2% | outcome [5] | outcome [6] | outcome [7] | outcome [8]
active: growth inhibition [1] 95% | growth inhibition [4] 99%

NC(=NCCc1ccc(Cl)c(Cl)c1)c1ccc2ccccc2c1
active: inhibition [2] 60% | growth inhibition [4] 100%
inactive: growth inhibition [1] 29% | inhibition [3] -3% | outcome [5] | outcome [6] | outcome [7] | outcome [8]

O=C(Nc1ccc(OC2CCN(Cc3ccc(F)cc3)C2)c(Cl)c1)c1ccoc1 (stereo not given)
inactive: inhibition [2] 13% | inhibition [3] 2% | outcome [5] | outcome [6] | outcome [7] | outcome [8]
active: growth inhibition [1] 90% | growth inhibition [4] 90%
